# Assay results published in publication PMC11062922 (Nature Chemical Biology, 2023).
# Like-named read-outs stand apart in the source and are kept apart here.
# Tested on: AURKA
# Conditions: read-out: apparent Kd, n = 1
substance,measurement,setting,value
Lestaurtinib,potency estimated from few doses,"compound concentrations:100 nM and 1000 nM (sheet 'Lestaurtinib' of Supplementary Table 1),run:Lestaurtinib_02438_R2,Plate:MR008",18.1 nM
same,potency estimated from few doses,"compound concentrations:100 nM and 1000 nM (sheet 'Lestaurtinib' of Supplementary Table 1),run:Lestaurtinib_02438_R3,Plate:MR008",16.7 nM
same,potency estimated from few doses,"compound concentrations:100 nM and 1000 nM (sheet 'Lestaurtinib' of Supplementary Table 1),run:Lestaurtinib_02443_R1,Plate:MR009",19 nM
same,potency estimated from few doses,"compound concentrations:100 nM and 1000 nM (sheet 'Lestaurtinib' of Supplementary Table 1),run:Lestaurtinib_02443_R3,Plate:MR009",22 nM
same,potency estimated from few doses,"compound concentrations:100 nM and 1000 nM (sheet 'Lestaurtinib' of Supplementary Table 1),run:Lestaurtinib_02473_R1,Plate:MR010",20 nM
same,potency estimated from few doses,"compound concentrations:100 nM and 1000 nM (sheet 'Lestaurtinib' of Supplementary Table 1),run:Lestaurtinib_02473_R3,Plate:MR010",16.1 nM
same,potency estimated from few doses,"compound concentrations:100 nM and 1000 nM (sheet 'Lestaurtinib' of Supplementary Table 1),run:Lestaurtinib_02482_R1,Plate:MR011",18.9 nM
same,potency estimated from few doses,"compound concentrations:100 nM and 1000 nM (sheet 'Lestaurtinib' of Supplementary Table 1),run:Lestaurtinib_02482_R2,Plate:MR011",19.3 nM
same,potency estimated from few doses,"compound concentrations:100 nM and 1000 nM (sheet 'Lestaurtinib' of Supplementary Table 1),run:Lestaurtinib_02487_R1,Plate:MR012",17.5 nM
same,potency estimated from few doses,"compound concentrations:100 nM and 1000 nM (sheet 'Lestaurtinib' of Supplementary Table 1),run:Lestaurtinib_02487_R3,Plate:MR012",24.8 nM
same,potency estimated from few doses,"compound concentrations:100 nM and 1000 nM (sheet 'Lestaurtinib' of Supplementary Table 1),run:Lestaurtinib_02496_R2,Plate:MR013",17.6 nM
same,potency estimated from few doses,"compound concentrations:100 nM and 1000 nM (sheet 'Lestaurtinib' of Supplementary Table 1),run:Lestaurtinib_02566_R2,Plate:MR014",21.1 nM
same,potency estimated from few doses,"compound concentrations:100 nM and 1000 nM (sheet 'Lestaurtinib' of Supplementary Table 1),run:Lestaurtinib_02572_R1,Plate:MR015",21.1 nM
same,potency estimated from few doses,"compound concentrations:100 nM and 1000 nM (sheet 'Lestaurtinib' of Supplementary Table 1),run:Lestaurtinib_02572_R3,Plate:MR015",17.9 nM
same,potency estimated from few doses,"compound concentrations:100 nM and 1000 nM (sheet 'Lestaurtinib' of Supplementary Table 1),run:Lestaurtinib_02577_R1,Plate:MR016",21.8 nM
same,potency estimated from few doses,"compound concentrations:100 nM and 1000 nM (sheet 'Lestaurtinib' of Supplementary Table 1),run:Lestaurtinib_02577_R2,Plate:MR016",21.1 nM
same,potency estimated from few doses,"compound concentrations:100 nM and 1000 nM (sheet 'Lestaurtinib' of Supplementary Table 1),run:Lestaurtinib_02577_R3,Plate:MR016",20.9 nM
same,potency estimated from few doses,"compound concentrations:100 nM and 1000 nM (sheet 'Lestaurtinib' of Supplementary Table 1),run:Lestaurtinib_02584_R1,Plate:MR017",21.8 nM
same,potency estimated from few doses,"compound concentrations:100 nM and 1000 nM (sheet 'Lestaurtinib' of Supplementary Table 1),run:Lestaurtinib_02584_R2,Plate:MR017",19.7 nM
same,potency estimated from few doses,"compound concentrations:100 nM and 1000 nM (sheet 'Lestaurtinib' of Supplementary Table 1),run:Lestaurtinib_02601_R1,Plate:MR018",21.1 nM
same,potency estimated from few doses,"compound concentrations:100 nM and 1000 nM (sheet 'Lestaurtinib' of Supplementary Table 1),run:Lestaurtinib_02601_R2,Plate:MR018",25.6 nM
same,potency estimated from few doses,"compound concentrations:100 nM and 1000 nM (sheet 'Lestaurtinib' of Supplementary Table 1),run:Lestaurtinib_02601_R3,Plate:MR018",21.7 nM
same,potency estimated from few doses,"compound concentrations:100 nM and 1000 nM (sheet 'Lestaurtinib' of Supplementary Table 1),run:Lestaurtinib_02606_R1,Plate:MR019",19.1 nM
same,potency estimated from few doses,"compound concentrations:100 nM and 1000 nM (sheet 'Lestaurtinib' of Supplementary Table 1),run:Lestaurtinib_02606_R2,Plate:MR019",20.8 nM
same,potency estimated from few doses,"compound concentrations:100 nM and 1000 nM (sheet 'Lestaurtinib' of Supplementary Table 1),run:Lestaurtinib_02606_R3,Plate:MR019",21.9 nM
same,potency estimated from few doses,"compound concentrations:100 nM and 1000 nM (sheet 'Lestaurtinib' of Supplementary Table 1),run:Lestaurtinib_02624_R1,Plate:MR020",17.5 nM
same,potency estimated from few doses,"compound concentrations:100 nM and 1000 nM (sheet 'Lestaurtinib' of Supplementary Table 1),run:Lestaurtinib_02624_R3,Plate:MR020",15.7 nM
same,potency estimated from few doses,"compound concentrations:100 nM and 1000 nM (sheet 'Lestaurtinib' of Supplementary Table 1),run:Lestaurtinib_02724_R2,Plate:MR021",21.3 nM
same,potency estimated from few doses,"compound concentrations:100 nM and 1000 nM (sheet 'Lestaurtinib' of Supplementary Table 1),run:Lestaurtinib_02741_R2,Plate:MR023",19.9 nM
same,potency estimated from few doses,"compound concentrations:100 nM and 1000 nM (sheet 'Lestaurtinib' of Supplementary Table 1),run:Lestaurtinib_02741_R3,Plate:MR023",23.2 nM
same,potency estimated from few doses,"compound concentrations:100 nM and 1000 nM (sheet 'Lestaurtinib' of Supplementary Table 1),run:Lestaurtinib_02748_R2,Plate:MR024",22.5 nM
same,potency estimated from few doses,"compound concentrations:100 nM and 1000 nM (sheet 'Lestaurtinib' of Supplementary Table 1),run:Lestaurtinib_02748_R3,Plate:MR024",22.2 nM
same,potency estimated from few doses,"compound concentrations:100 nM and 1000 nM (sheet 'Lestaurtinib' of Supplementary Table 1),run:Lestaurtinib_02752_R1,Plate:MR025",19 nM
same,potency estimated from few doses,"compound concentrations:100 nM and 1000 nM (sheet 'Lestaurtinib' of Supplementary Table 1),run:Lestaurtinib_02752_R2,Plate:MR025",16 nM
same,potency estimated from few doses,"compound concentrations:100 nM and 1000 nM (sheet 'Lestaurtinib' of Supplementary Table 1),run:Lestaurtinib_02752_R3,Plate:MR025",19.7 nM
same,potency estimated from few doses,"compound concentrations:100 nM and 1000 nM (sheet 'Lestaurtinib' of Supplementary Table 1),run:Lestaurtinib_02765_R2,Plate:MR026",23.1 nM
same,potency estimated from few doses,"compound concentrations:100 nM and 1000 nM (sheet 'Lestaurtinib' of Supplementary Table 1),run:Lestaurtinib_02766_R1,Plate:MR027",17.5 nM
same,potency estimated from few doses,"compound concentrations:100 nM and 1000 nM (sheet 'Lestaurtinib' of Supplementary Table 1),run:Lestaurtinib_02766_R2,Plate:MR027",17 nM
same,potency estimated from few doses,"compound concentrations:100 nM and 1000 nM (sheet 'Lestaurtinib' of Supplementary Table 1),run:Lestaurtinib_02766_R3,Plate:MR027",19.1 nM
same,potency estimated from few doses,"compound concentrations:100 nM and 1000 nM (sheet 'Lestaurtinib' of Supplementary Table 1),run:Lestaurtinib_02768_R1,Plate:MR028",20.8 nM
same,potency estimated from few doses,"compound concentrations:100 nM and 1000 nM (sheet 'Lestaurtinib' of Supplementary Table 1),run:Lestaurtinib_02768_R3,Plate:MR028",19.7 nM
same,potency estimated from few doses,"compound concentrations:100 nM and 1000 nM (sheet 'Lestaurtinib' of Supplementary Table 1),run:Lestaurtinib_02795_R3,Plate:MR022",60.5 nM
